# High-throughput results: PubChem BioAssay, National Center for Advancing Translational Sciences (NCATS)
# G9a block = G9a (human) methyltransferase inhibition; Q96KQ7; G9a H3K9 monomethylation, AlphaScreen, 2 h; Potency, µM (series often up to 102 µM), inactives show at the top dose activity, negative = inhibition, most hits filed as inhibitors; 8.8% of 350,000 active; note: % is set by controls: 0 for no effect and ±100 for the full control effect; nearly all actives have a fitted effect of over 75% in size
# Target sequence (Q96KQ7 913-1193 limits assumed): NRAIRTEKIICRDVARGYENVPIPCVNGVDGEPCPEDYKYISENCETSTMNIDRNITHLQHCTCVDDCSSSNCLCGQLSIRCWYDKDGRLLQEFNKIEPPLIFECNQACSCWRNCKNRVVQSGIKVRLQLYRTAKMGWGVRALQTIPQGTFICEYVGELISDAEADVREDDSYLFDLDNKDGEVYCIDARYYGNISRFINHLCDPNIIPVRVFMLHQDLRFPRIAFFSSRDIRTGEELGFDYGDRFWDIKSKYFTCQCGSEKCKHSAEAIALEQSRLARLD
#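 Quantitative HTS format: methyltransferase activity on a biotin-tagged H3K9 peptide is measured by AlphaScreen, using a rabbit anti-monomethyl-H3K9 antibody with streptavidin donor and anti-IgG acceptor beads. Final levels are 20 nM enzyme, 500 nM peptide, 20 uM SAM; 2 h RT.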
# JMJD2A Tudor inh = inhibitors of human JMJD2A Tudor domain; Potency, µM (highest dose often 114 µM), without a hit: at the highest dose activity change, negative = inhibition, most hits filed as inhibitors; 4.4% of 390,000 active; AlphaScreen JMJD2A-Tudor / H3K4me3 peptide binding; AID 504339; O75164; note: % is set by controls: 0 for no effect and ±100 for the full control effect; nearly all actives have a fitted effect of over 50% in size
# Sfp PPTase inh = Sfp phosphopantetheinyl transferase inhibition; Biochemical Sfp PPTase activity, qHTS; Potency, µM, inactives show largest response in the series, negative = inhibition, usual class: inhibitors; 3.5% of 310,000 active; Q9F4F7;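 note: the enzyme is Sfp with the accession as filed and its product quenches rhodamine fluorescence; 0% = enzyme reaction without inhibitor and -100% = no enzyme wells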
#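 Buffer: 50 mM Hepes-Na pH 7.6, 10 mM MgCl2, 0.01% Nonidet P-40, 0.01% BSA. Enzyme 15 nM, pre-exposed to compound 15 min; substrates then added and fluorescence change tracked over 30 min.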
# PLK1 PBD block = PLK1 (human) polo-box domain binding inhibition; 2.8% of 360,000 active; AID 720504; Potency, µM, for the others: max response, negative = inhibition, hits mostly inhibitors; P53350; Plk1 PBD binding of FITC phosphopeptide, fluorescence polarization; note: series mostly up to about 57 µM; % is set by controls: 0 for no effect and ±100 for the full control effect; nearly all actives have a fitted effect of over 65% in size
# BAZ2B inh = blocks human BAZ2B; AlphaScreen BAZ2B-H3K14Ac peptide displacement; Q9UIF8; Potency, µM (series often up to 114 µM), without a hit: top-dose activity change, negative = inhibition, hits mostly inhibitors; 4.4% of 360,000 active; note: % is set by controls: 0 for no effect and ±100 for the full control effect; nearly all actives have a fitted effect of over 60% in size
#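 Inhibition is scored as reduced AlphaScreen emission. The BAZ2B/b-H3(5-23)K14Ac complex (50 nM each) in PBS pH 7.4, 0.01% Tween-20 meets compound (up to 110 uM) for 30 min at RT before bead addition.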
# HP1b binding inh = blocks HP1-beta chromodomain binding to methylated histone tails. AlphaScreen HP1-beta / biotin-H3K9me3 peptide binding. Potency, µM (highest dose often 114 µM), for the others: at the highest dose activity change, negative = inhibition, most hits filed as inhibitors. 0.56% of 390,000 active; note: nearly all actives have a fitted effect of over 70% in size
# Target sequence (P83916 whole entry, looked up): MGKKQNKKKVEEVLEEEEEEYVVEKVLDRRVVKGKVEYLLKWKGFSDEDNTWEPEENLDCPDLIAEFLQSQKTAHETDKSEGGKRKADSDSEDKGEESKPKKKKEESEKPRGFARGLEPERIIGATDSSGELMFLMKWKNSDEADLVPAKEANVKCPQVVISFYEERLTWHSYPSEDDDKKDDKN
#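 Compound inhibition of the preformed complex between 50 nM HP1-beta and 50 nM biotinylated H3K9me3 peptide was read by AlphaScreen. Buffer was PBS pH 7.4 with 0.01% Tween-20. Incubations ran 30 min at room temperature, with 10 ug/mL donor/acceptor beads.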
# * = called active by the depositor; ? = inconclusive; · = no result given; ! = not active in a repeat; [ ] = another dose, or the depositor's remark. Rows were chosen to be rich in hits. Some 12% of all compounds tested hit in one or more screens of this group. Calls come from the whole dose curve; as a rule, active = well fitted curve in the direction sought with a large enough effect; inconclusive = small, poorly fitted or top-dose-only effect, or another doubt; inactive = no such curve, though single readings can be large; an effect the other way counts as inactive or inconclusive. Potency is the fitted concentration of half-maximal effect.
SMILES,G9a block,JMJD2A Tudor inh,Sfp PPTase inh,PLK1 PBD block,BAZ2B inh,HP1b binding inh
O=C(N/N=C/c1c(O)n(CCc2ccccc2)c(=O)[nH]c1=O)c1ccccc1,·,-35%,9%,-4%,79µM*,39%
O=C(COc1ccc(S(=O)(=O)N2CCCCC2)cc1)N1CCN(Cc2ccccc2)CC1,45µM*,-12%,0%,-7%,-2%,25%
O=C(CCC(=O)N1CCOc2ccc(Cl)cc21)N1CCC2(CC1)OCCO2,·,-12%,-3%,-3%,4%,46%
C[C@H]1C[C@H](C)C(=O)[C@@H]([C@H](O)CC2CC(=O)NC(=O)C2)C1,·,·,17%,·,·,·
O=C(O)[C@@H]1CSC(c2cccnc2)N1 (some centres not stated),·,·,40µM*,·,·,·
CCN1CCN(c2ccc(N)cc2C)CC1,32µM*,?,14%,-8%,?,-14%
O=C(NCCSc1c(-c2ccccc2)[nH]c2ccccc12)c1ccc(S(=O)(=O)N2CCOCC2)cc1,?,-18%,·,·,-14%,23%
O=[N+]([O-])c1cc(-c2ccc([As](=O)(O)O)cc2)ccc1[As](=O)(O)O,50µM*,·,-2%,·,?,·
CCc1ccc(NC(=O)CN2C(=O)C3(SCC(=O)N3c3ccc(F)c(F)c3)c3ccccc32)cc1 (configuration not stated),?,-31%,·,·,4%[57.1 µM],16%
C=CCc1ccc(OC(=O)NC2CCCCC2)c(OC)c1,-27%,12%,13%,-16%,2%,40%
O=C(CCN1CCCCC1)Nc1ccc(Br)cc1C(=O)c1ccccc1,1%[2.33 µM],-16%,8%,0%,4%,25%
C=C(C)[C@@]12OC3(c4ccccc4)O[C@@H]1[C@@H]1[C@@H]4O[C@]4(CO)[C@@H](O)[C@]4(O)C(=O)C(C)=C[C@H]4[C@@]1(O3)[C@H](C)[C@H]2OC(=O)/C=C/C=C/c1ccccc1,·,·,0%,·,·,·
CN(C)C(=S)SC(=S)N(C)C,2.5µM*,·,11µM*,·,·,·
c1ccc2nc(N3CCNCC3)ccc2c1,11µM*!,-12%,-9%,-15%,0%,26%
C/C=C/C/C=C/CCC(=O)[C@H]1O[C@H]1C(N)=O,?,·,7%,·,·,·
O=C(/C=C/c1ccc(F)cc1)NC(=S)N1C[C@H]2C[C@H](C1)c1cccc(=O)n1C2,-16%,-29%,-4%,-20%,-8%,16%
Cc1cc(C(=O)CN2CCCC2)c(C)n1-c1ccc(F)cc1,1%[12.7 µM],-25%,15%,-8%,-21%,31%
CN[C@H](CC(C)C)C(=O)N[C@H]1C(=O)N[C@@H](CC(N)=O)C(=O)N[C@@H]2C(=O)N[C@H]3C(=O)N[C@H](C(=O)N[C@H](C(=O)O)c4cc(O)cc(O)c4-c4cc3ccc4O)[C@H](O)c3ccc(c(Cl)c3)Oc3cc2cc(c3O[C@@H]2O[C@H](CO)[C@@H](O)[C@H](O)[C@@H]2O[C@H]2C[C@](C)(N)[C@H](O)[C@H](C)O2)Oc2ccc(cc2Cl)[C@H]1O,2%[59 µM],·,·,·,·,·
C=C1[C@@H]2C[C@]3(C(CC2=O)[C@]24C5C[C@H]3[C@H]2N(CC)C[C@]5(C)CC[C@@H]4O)[C@@H]1O (some centres not stated),·,·,20%,·,·,·
Cc1cc(C=C2C(=O)N(C)C(=S)N(C)C2=O)c(C)n1C1CCCC1,11µM*,?,56µM*,?,?,-11%
COc1cccc(N2C(=O)NC(=O)/C(=C/c3ccc4c5c(cccc35)CC4)C2=O)c1,10µM*,·,56µM*,·,50µM*,·
CCCN1[C@H](C(=O)OC)C[C@@H]2CC[C@@H](O)C[C@@H]21,·,·,19%,·,·,·
COc1cccc(-n2c(CN3CCOCC3)nc3ccc([N+](=O)[O-])cc3c2=O)c1,45µM*,-17%,?,-16%,-7%,12%
O=C(Oc1ccc(C(=S)N2CCOCC2)cc1)c1ccc([N+](=O)[O-])cc1[N+](=O)[O-],45µM*,?,-10%,-6%,-1%,13%
[N-]=[N+]=CC(=O)OC[C@H](N)C(=O)O,15%,32µM*,-2%,-5%,4%,29%
SMILES,G9a block,JMJD2A Tudor inh,Sfp PPTase inh,PLK1 PBD block,BAZ2B inh,HP1b binding inh
CCOC(=O)[C@]12Cc3cc(OC)c(OC)cc3[C@H]1N(Cc1ccccc1)C(=O)c1ccccc12,·,-26%,·,-11%,·,20%
CCOP(=O)(OCC)C1(O)C(=O)Nc2ccccc21 (configuration not stated),9%[59 µM],-19%,11%,-12%,-5%,17%
CCOP(=O)(C#Cc1ccccc1)C(O)c1ccc(Br)cc1 (configuration not stated),2%,-13%,3%,-9%,0%,26%
c1cnc(N2CCCC3(CCNCC3)C2)nc1,-15%[12.7 µM],·,2%,·,·,·
OCCN1CCN(CCCN2c3ccccc3Sc3ccc(C(F)(F)F)cc32)CC1,11µM*!,79µM*,-6%,-27%,?,10%
O=C1NC(=O)N(C2CCCCC2)C(=O)C1C1c2ccccc2C(=O)N1Cc1ccccc1 (configuration not stated),56µM*,6%,2%,-7%,-24%,40%
C=CCn1c(O)c(C(CC)=Nc2ccc(N(C)C)cc2)c(=O)[nH]c1=O,·,-13%,50µM*,6%,?,25%
CCCC(C)C1(CC)C(=O)N=C(S)NC1=O (configuration not stated),·,·,19%,·,·,·
O=C1C=C(N2CC2)c2ccccc2C1=O,·,·,·,15µM*,·,·
Cn1c(O)c(C(=N)COc2ccccc2)c(=O)n(C)c1=O,15%[0.0925 µM],-7%,4%,-5%,6%,21%
CC(c1ccccc1)n1cncc1C(=O)N1CCCC1=O (configuration not stated),50µM*,?,17%,-3%,?,16%
CN1/C(=C\C=C2C(=O)NC(=S)NC2=O)C(C)(C)c2ccccc21,?,-26%,-11%,-29%,?,-7%
CCN1C(=O)C(=Cc2cc(C)n(C3CC3)c2C)C(=O)N(CC)C1=S,50µM*,-22%,?,10%,-1%,27%
CC1C(=O)OC2C1CC[C@@]1(C)C=CC(=O)[C@@]3(C)O[C@@]213 (some centres not stated),?,·,6%,·,·,·
Cc1nc2ccc(NC(=O)c3ccc(Cl)s3)cc2s1,4%,-17%,-2%,-7%,3%,63%
COc1ccc(C=C2C(=O)NC(=S)NC2=O)cc1,·,89µM*,·,9.5µM*,·,?
O=C(NCc1nnc(SCC(=O)N2CCN(c3ccccc3)CC2)o1)c1ccco1,-8%[59 µM],?,8%,27µM*,-3%,-4%
C=C(C)[C@H]1C2C(=O)O[C@H]1[C@H]1OC(=O)[C@@]34O[C@@H]3C[C@]2(O)[C@@]14C,-3%[59 µM],·,16%,·,·,·
